From PubChem BioAssay
MPTP inh = mitochondrial permeability transition pore inhibitors, primary screen, biochemical, isolated mouse mitochondria, absorbance | Ca2+ swelling absorbance, 30 min | inhibition, % at 10 µM | actives 1.4% (n = 360,000);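 active means inhibition of 50% or more, scaled per plate between neutral and stimulator controls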;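 further: 0% = DMSO wells given calcium and 100% = 1 mM EGTA wells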
Beta apoptosis = inhibitors of cytokine-induced beta cell apoptosis, primary screen, luminescence | INS-1E cytokine-induced death, ATP luminescence, 48 h; percent of positive-control rescue, neutral wells zero | protection from apoptosis, % (test concentration not listed) | actives 0.8% (n = 300,000) | AID 435005, 2010;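 active means Every replicate reaches about 75%, or at least half do and their mean reaches it too, limit read from the data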;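 further: 0% = cytokine-treated negative control wells and 100% = positive control rescue; higher means more ATP so stronger rescue from cytokine killing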
CSC inhib = cancer stem cell viability inhibitors, primary screen, luminescence; cancer stem cell-like cells viability; inhibition, % at 7.5 µM; actives 1.1% (n = 300,000); in the data active means inhibition above about 75%; tested in HMLE shEcad cells
Mdm2 MdmX PPI = inhibitors of human Mdm2-MdmX association, primary screen, cell-based, luminescence, split luciferase, SaOS-2, uHTS. SaOS-2 split-luciferase Mdm2/MdmX complementation. AID 485346, 2010. actives 3% (n = 330,000). inhibition, % at 8 µM. Protein Mdm4 (Homo sapiens) + E3 ubiquitin-protein ligase Mdm2 (Homo sapiens), …;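 active means inhibition of at least 50% at 8 µM in the primary screen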
SKKanGAS inh = S. pyogenes SKKanGAS growth inhibitors in kanamycin, primary screen, streptokinase expression inhibitor project, SKKanGAS strain, BacTiter-Glo luminescence | 6 h | inhibition, % at 7.5 µM | actives 1.3% (n = 300,000);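 active means mean replicate score, as percent of positive control median, at least 50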;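 further: strain carries kanamycin resistance gene driven by streptokinase promoter and grows in 40 µg/ml kanamycin; loss of luminescence reflects streptokinase promoter inhibition or plain growth inhibition; 0% = median of DMSO wells and 100% = positive control at its reference dose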
GRIN3A LBD mod = binders of NR3A ligand-binding domain, primary screen, biophysical, differential scanning fluorimetry, uHTS | Glutamate receptor ionotropic, NMDA 3A (GRIN3A) ligand-binding domain | NR3A LBD differential scanning fluorimetry, Tm shift; 0% = protein alone, 100% = glycine-bound protein | Tm shift relative to glycine control, % at 25 µM | actives 2.5% (n = 340,000);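 active means melting temperature shift of at least 10% of the positive control shift, at one fixed dose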
Mdm2 MdmX conf = Mdm2-MdmX complex disruptors, retested hits, confirmation, luminescence, single concentration; shares compounds with Mdm2 MdmX PPI; Mdm2-MdmX binding, luminescent assay; inhibition, % at 8 µM; actives 55% (n = 10,000); AID 489028, 2010; in the data active means inhibition above about 40%
FLuc counter = full-length luciferase signal inhibition, confirmation, counter-screen for Mdm2/MdmX interaction inhibitor project, cell-based, single concentration, SaOS-2 | shares compounds with Mdm2 MdmX PPI | SaOS-2 full-length luciferase counterscreen, luminescence | inhibition, % at 8 µM | actives 77% (n = 6,200);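 active means mean inhibition at 8 µM reaching about 37%, which flags the compound as non-specific, limit read from the data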;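 further: p53-null SaOS-2 cells with luciferase driven by a doxycycline-inducible promoter; compound on cells about two nights before reading with doxycycline added after day one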
Numbers without * were called inactive; ? = inconclusive; . = not tested or not shown; + = active, no number. Sampled rows, rich in hits. Any-hit rate of the full collection: about 6.9%.

SMILES	MPTP inh	Beta apoptosis	CSC inhib	Mdm2 MdmX PPI	SKKanGAS inh	GRIN3A LBD mod	Mdm2 MdmX conf	FLuc counter
O=C(Nc1ccc(Cl)c(Cl)c1)Nn1cnnc1	41	-10	-11	23	7	-2	.	.
COc1ccccc1CNc1ccc(Br)cn1	0	.	.	4	7	6	.	.
CCc1ccc(NC(=O)C(CC)Sc2nc3cc4c(cc3c(=O)n2Cc2ccco2)OCO4)cc1 (stereo not given)	5	67	?	81*	3	2	9	.
O=C(CCN1C(=O)/C(=C\c2cccc(Br)c2)SC1=S)N1CCOCC1	4	-40	18	61*	0	2	47*	21
COc1ccc(NC(=O)c2cccc([N+](=O)[O-])c2)cc1	2	3	-10	-22	6	-7	.	.
Cc1nn(-c2ccccc2)c(C)c1-c1ccccc1O	0	-7	-3	15	5	1	.	.
O=C(O)c1ccc(NC2=C(n3nnc4ccccc43)C(=O)c3ccccc3C2=O)cc1	1	-5	6	18	15	-1	.	.
O=C(COC(=O)c1ccncc1)c1ccc(Cl)c(Cl)c1	0	-4	-5	-9	-4	-2	.	.
CCOC(=O)c1c(CSc2ccc(CC)cc2)oc2ccc(O)c(CN(C)C)c12	7	4	81*	86*	1	-2	44*	63*
O=C(CCl)N1CCN(S(=O)(=O)c2ccc3c(c2)CCC3)CC1	-1	-6	.	64*	.	0	7	.
COc1ccc(CN(CC(O)COCc2ccccc2)S(=O)(=O)c2ccccc2Br)cc1 (stereo not given)	1	.	.	14	.	-8	.	.
Cc1c(Cl)cccc1NC(=S)NCCc1ccc(F)cc1	32	0	-6	14	12	-5	.	.
COc1ccc(CSc2nnc(-c3ccncc3)n2C)cc1F	-1	4	14	-8	-1	-2	.	.
Cc1ccc(C(C)C)c(OCc2nn(CC(=O)c3ccc(OC(F)F)cc3)c3[n+]2CCCCC3)c1	10	114*	94*	95*	71*	6	87*	23
Cc1ccc(S(=O)(=O)N2CCN(C(=O)CSC3CCCC3)CC2)c(C)c1	1	0	-5	55*	6	0	12	.
CCOc1ccc(C(=O)Nc2cc(-c3nc4ccccc4[nH]3)ccc2Cl)cc1[N+](=O)[O-]	12	10	?	93*	15	9	23	.
Cc1cc(C)cc(OCC(=O)OCC(=O)N(CC(C)C)c2c(N)n(Cc3ccccc3)c(=O)[nH]c2=O)c1	0	-1	-7	26	-4	-1	.	.
CCOC(=O)C1CCCN(C(=O)COc2ccc(N(C)S(=O)(=O)c3ccc(F)cc3)cc2)C1 (stereo not given)	6	-7	-2	14	-17	2	.	.
C/C(=N\NC(=O)c1cc(C2CC2)nc2ccccc12)c1ccc(O)cc1O	0	95*	-12	75*	5	-6	78*	38*
Cc1cc(NC(=O)c2cc(-c3ccccc3C)nc3ccccc23)no1	1	0	1	21	14	-3	.	.
COc1ccc(C2c3ccc4ccccc4c3Oc3ncn(CCCO)c(=N)c32)cc1 (stereo not given)	-2	8	6	93*	2	0	30	.
C[C@@H]1CN([C@@H](C)CO)C(=O)c2cc(Br)cnc2O[C@@H]1CN(C)Cc1ccc(Oc2ccccc2)cc1	-2	.	.	.	.	.	.	.
O=c1c2ccccc2nnn1CSc1nnc2sc3ccccc3n12	.	2	-5	53*	1	.	54*	113*
Nc1nnc(-c2cn(-c3ccccc3)nc2-c2ccc(Cl)cc2)o1	1	-1	11	58*	-7	25*	25	.
COc1ccc(/C(C)=N/NC(=O)c2nnn(-c3nonc3N)c2-c2cccs2)cc1OC	0	6	6	59*	6	3	-8	.
SMILES	MPTP inh	Beta apoptosis	CSC inhib	Mdm2 MdmX PPI	SKKanGAS inh	GRIN3A LBD mod	Mdm2 MdmX conf	FLuc counter
CNC(=O)c1sc(N2N=C3/C(=C\c4ccccc4)CCCC3C2c2ccccc2)nc1C (stereo not given)	0	.	.	.	.	-2	.	.
COc1ccccc1N1CCN(C(=O)c2sc3ncnc(N4CCN(c5ccccn5)CC4)c3c2C)CC1	-1	-2	.	56*	23	-2	48*	88*
C=CCn1c(C(C)NC(=O)c2cccc(C)c2)n[nH]c1=S (stereo not given)	-1	4	-8	13	-1	-2	.	.
CCCCn1c(N)c(N(CC(C)C)C(=O)c2cc(Cl)nc3ccccc23)c(=O)[nH]c1=O	-1	-3	-4	33	5	1	.	.
CC(Oc1ccc(Br)cc1)C(=O)Nc1ccc(S(=O)(=O)N(C)C2CCN(C)CC2)cc1 (stereo not given)	0	22	29	59*	-3	0	39	76*
CCc1cc2cc3c(cc2nc1SCC(=O)Nc1nccs1)OCO3	3	17	-8	71*	-20	-1	20	.
CCCc1ccc(C(=O)O/N=C(\N)c2ccccn2)cc1	-1	1	20	63*	15	-1	70*	61*
Cc1nn(-c2cccc(Cl)c2)c(Cl)c1/C=N/NC(=O)c1cccs1	6	15	30	78*	-3	3	54*	48*
CC(C)c1nc2sc3c(NCc4ccco4)ncnc3c2c2c1COC(C)(C)C2	2	2	61	53*	17	.	33	.
CCOC(=O)C1C(c2ccc(C(=O)O)cc2)NC(=O)NC1(O)C(F)(F)F (stereo not given)	0	-1	-12	16	1	-3	.	.
COc1cc(CNCCc2c[nH]c3ccccc23)ccc1OCc1ccccc1F	1	21	+	90*	-2	-4	18	.
O=C(Nc1cccc(-n2cnnn2)c1)c1cc(Cl)ccc1Cl	1	4	-1	28	2	-4	.	.
